Source: PubChem
HT1080-NT tox – qHTS for induction of synthetic lethality in tumor cells producing 2HG: qHTS for the HT-1080-NT fibrosarcoma cell line; actives 1.6% (n = 360,000); HT-1080-NT fibrosarcoma viability, CellTiter-Glo ATP luminescence, 48 h; Potency, µM (doses to about 46.1 µM), for the others: at the top dose activity, negative = less viability, most hits filed as cytotoxic;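 also: NT is the 2HG producing partner of a matched IDH1 knockdown line; potency is read from the fitted curve at half-maximal effect; 0% = DMSO-treated cells and -100% = media-only wells without cells; nearly all actives have a fitted effect of over 55% in size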
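HT-1080-NT; 750 cells/well; 5% FBS RPMI; 48 h compound, 37 degrees C; CellTiter-Glo luminescence; curve fitting and curve-class assignment.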
HT1080 IDH1KD tx – qHTS for induction of synthetic lethality in tumor cells producing 2HG: qHTS for the HT-1080-IDH1KD cell line; HT-1080 IDH1 knockdown viability, ATP luminescence, 48 h; Potency, µM (top dose mostly 46.1 µM), for inactives: top-dose activity, negative = toxicity, most hits filed as cytotoxic; actives 2% (n = 360,000);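 also: potency is read from the fitted curve at half-maximal effect; 0% = DMSO wells and -100% = cell-free medium wells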
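Viability of IDH1-knockdown HT-1080 fibrosarcoma cells was assessed by CellTiter-Glo after 48 h at 37 °C with titrated compound; concentration-effect curves were classified by fit quality and response size.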
ALOX12 inh – Primary qHTS assay for inhibitors of human arachidonate 12S-lipoxygenase (ALOX12): Round 2 | Polyunsaturated fatty acid lipoxygenase ALOX12 (Homo sapiens), P18054 | purified 12hLO, xylenol orange hydroperoxide absorbance | Potency, µM (top dose mostly 108 µM), inactives show top-dose activity change, negative = inhibition, hits mostly inhibitors | actives 1.1% (n = 580,000); also: potency is read from the fitted curve at half-maximal effect
Target sequence (P18054 whole entry, looked up): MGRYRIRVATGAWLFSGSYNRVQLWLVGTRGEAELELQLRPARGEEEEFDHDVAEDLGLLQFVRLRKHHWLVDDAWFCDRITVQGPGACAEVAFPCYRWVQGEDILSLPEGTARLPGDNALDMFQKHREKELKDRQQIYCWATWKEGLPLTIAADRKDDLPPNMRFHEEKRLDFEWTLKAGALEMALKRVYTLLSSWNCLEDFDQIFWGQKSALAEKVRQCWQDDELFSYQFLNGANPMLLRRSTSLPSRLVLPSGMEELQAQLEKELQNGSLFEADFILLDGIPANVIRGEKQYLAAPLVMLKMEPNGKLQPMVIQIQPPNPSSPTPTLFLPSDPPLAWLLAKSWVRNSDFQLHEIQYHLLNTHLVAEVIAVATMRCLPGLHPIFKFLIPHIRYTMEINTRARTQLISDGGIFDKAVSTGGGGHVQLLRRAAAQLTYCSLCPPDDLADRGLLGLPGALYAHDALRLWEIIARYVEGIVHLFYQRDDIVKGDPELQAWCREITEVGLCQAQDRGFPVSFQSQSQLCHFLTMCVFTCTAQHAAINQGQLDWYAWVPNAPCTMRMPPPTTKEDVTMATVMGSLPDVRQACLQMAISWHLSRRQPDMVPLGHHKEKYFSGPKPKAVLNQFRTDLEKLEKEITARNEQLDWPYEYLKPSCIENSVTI
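Hydroperoxide product was detected by ferrous iron/xylenol orange as the 573 to 405 nm absorbance ratio. Arachidonic acid at 40 uM (final) was turned over for 30 min at room temperature by 150 nM human 12hLO, pH 7.0 Hepes buffer, after 15 min compound preincubation.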
DT40 TDP1 CPT – qHTS for Inhibitors of human tyrosyl-DNA phosphodiesterase 1 (TDP1): qHTS in cells in presence of CPT; Potency, µM (doses to about 46.2 µM), without a hit: at the top dose activity change, negative = growth inhibition, usual class: inhibitors; AID 686979, 2013; actives 12% (n = 420,000); chicken DT40 Tdp1-/-;hTDP1 cells + 20 nM CPT, ATP luminescence, 48 h; also: potency is read from the fitted curve at half-maximal effect; nearly all actives have a fitted effect of over 55% in size
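Chicken DT40 Tdp1-/- cells complemented with human TDP1, 400 cells/well, exposed to compounds plus 20 nM camptothecin for at least 48 h at 37 C; viability read as ATP content by CellTiter-Glo luminescence.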
IL1B secr inh – qHTS for Inhibitors of Inflammasome Signaling: IL-1-beta AlphaLISA Primary Screen. actives 4.7% (n = 360,000). THP-1 LPS/ATP IL-1B secretion, AlphaLISA, 16 h; hits give low values. activity change, % at 57.5 µM; in the data active = activity change below about -50%; inconclusive = mostly about -30% to -49%
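THP-1 cells pretreated 1 hr with compounds (up to 57.5 uM final), then stimulated with LPS (250 ng/mL final) plus ATP (1.25 mM final); secreted IL-1B measured by AlphaLISA after 16 hr, decreased signal indicating inhibition.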
DT40 TDP1 no CPT – qHTS for Inhibitors of human tyrosyl-DNA phosphodiesterase 1 (TDP1): qHTS in cells in absence of CPT | Potency, µM (top dose mostly 46.2 µM), for inactives: at the top dose activity change, negative = growth inhibition, usual class: inhibitors | DT40 Tdp1-/- hTDP1 cells, no CPT, ATP luminescence, 48 h | actives 15% (n = 420,000); also: potency is read from the fitted curve at half-maximal effect; nearly all actives have a fitted effect of over 55% in size
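DT40 Tdp1-/-;hTDP1 cells, no CPT (DMSO vehicle only), 400 cells/well; compounds pin-transferred; ≥48 hr, 37 °C; CellTiter-Glo 30 min RT dark, luminescence read.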
Numbers without * were called inactive; ? = inconclusive; . = no result given; [ ] = dose if it differs, or a comment. Only a selection was taken, and hits are over-represented in it overall. Unless noted, calls follow the shape of the dose curve; as a rule, active = well fitted curve in the direction sought with a large enough effect; inconclusive = small, poorly fitted or top-dose-only effect, or another doubt; inactive = no such curve, though single readings can be large; an effect the other way counts as inactive or inconclusive. Unless noted, % is scaled to controls: 0 for no effect and ±100 for the full control effect.

SMILES | HT1080-NT tox | HT1080 IDH1KD tx | ALOX12 inh | DT40 TDP1 CPT | IL1B secr inh | DT40 TDP1 no CPT
CN1CCN(C(=O)c2cccc(-c3cnc4cnc(-c5ccccc5Oc5ccccc5)cn34)c2)CC1 | ? | 23.1µM* | 10.2% | 18.4µM* | -57.1* | 13µM*
COc1ccc2occ(C(=O)c3ccccc3)c2c1 | -1.2% | 0.0% | 16.2% | -11.7% | -8.7 | -12.4%
CCC(=O)N1CCN(c2ccc(Cl)cc2NC(=O)c2cccc([N+](=O)[O-])c2)CC1 | 2.0% | 2.4% | 1.6% | ? | 30.2 | ?
CC(=O)CCc1ccc(Oc2nc(-c3cccnc3)nc3ccccc23)cc1 | ? | ? | -2.5% | ? | ? | ?
O=S(=O)(NC[C@H]1OC[C@@H](NCc2ccc(F)cc2)[C@@H]1O)c1ccccc1 | . | . | 2.1%[176 µM] | . | . | .
O=C(c1cccs1)N1CCC(N2C(=O)C(OCC3CC3)C23CCCCC3)CC1 (configuration not stated) | . | . | 30.0% | . | . | .
O=C1N(c2ccccc2C(F)(F)F)OC1(Cc1ccccc1)c1ccccc1 (configuration not stated) | -4.8% | -7.1% | 3.4% | -21.9% | -79.6* | ?
N#CC1C=Cc2ccccc2N1C(=O)c1ccccc1 (configuration not stated) | -21.7% | ? | 20.6% | -21.5% | 24.2 | -8.7%
Cc1ccc(-c2onc(C)c2C)cc1S(=O)(=O)N1CCc2ccccc21 | . | . | 3.8% | 13µM* | . | 23.1µM*
CC(C)c1ccc(C2Sc3ccccc3NC3=C2C(=O)c2ccccc23)cc1 (configuration not stated) | . | . | ? | 16.4µM* | . | 16.4µM*
COC(=O)Cc1cc(=O)oc2cc(O)ccc12 | -1.0% | 8.5% | -11.3% | -0.9% | -69.6* | -7.7%
COc1ccc(NC(=O)C(=O)NCc2ccc(C)cc2)c(OC)c1 | . | . | 8.8% | . | . | .
CCc1ccc(C(=O)N2CCN(C(=O)c3nnn4c3COC(c3ccc(C)cc3)C4)CC2)cc1 (configuration not stated) | . | . | 13.2% | . | . | .
Cc1cc(N=Cc2c(O)n(-c3ccc(C)c(C)c3)c(=O)c3ccccc23)no1 | . | . | -23.7% | . | . | .
CCOC(=O)C1(Cc2ccc(Cl)cc2)CCN(C(=O)c2cnc(C)cn2)CC1 | -0.3% | -3.5% | -2.7% | ? | 32.1 | 23.1µM*
Cc1ccc(C)c(S(=O)(=O)N2CCN(C(=O)CCNC(=O)c3ccc(Br)cc3)CC2)c1 | 2.9% | 0.8% | -26.7% | 23.1µM* | -16.9 | 20.6µM*
O=C(c1cccc(F)c1)N1CCC[C@@]2(CCN(c3ccccc3)C2)C1 | . | . | -7.6%[57.4 µM] | ? | . | ?
CCOc1ccc(NC(=O)C2CCN(c3nnc(-n4c(C)ccc4C)s3)CC2)cc1 | . | . | -15.1% | 23.1µM* | . | 13µM*
O=C(CNc1ccc(C(F)(F)F)cc1)Nc1cccc(F)c1 | . | . | -1.9% | . | . | .
CCN1C(=O)[C@H]2[C@@H](c3ccc(-c4cccc(Cl)c4)cc3)N[C@@](C)(C(=O)OC)[C@H]2C1=O | 0.0% | -11.8% | ? | 16.4µM* | -5.4 | 13µM*
COc1ccc(NC(=O)CCCS(=O)(=O)c2nc(-c3ccc(OC)c(OC)c3)cc(C(F)(F)F)n2)cc1OC | . | . | -19.0% | 1.64µM* | . | 1.64µM*
CCCn1nc(C(=O)Nc2ccnn2Cc2ccccc2)c2ccccc2c1=O | . | . | -26.4% | . | . | .
Cc1ccc(S(=O)(=O)N(CCc2ccccc2)CC(=O)Nc2ccc(Br)cc2)cc1 | . | . | -0.6% | ? | . | 16.4µM*
CN(C)c1ccc(C(CNC(=O)c2cccc(C(F)(F)F)c2)N2CCCC2)cc1 (configuration not stated) | . | . | -1.8% | 14.6µM* | . | 16.4µM*
CNc1cc(C)nc(N2CCN(Cc3cccc(OC)c3)C(CCO)C2)n1 (configuration not stated) | . | . | 5.3% | . | . | .
